TDP1 inh: blocks human tyrosyl-DNA phosphodiesterase 1; Q9NUW8; hit rate 0.28% among 350,000; recombinant TDP1, AlphaScreen DNA substrate cleavage; Potency, µM (top dose mostly 130 µM), without a hit: at the top dose activity change, negative = inhibition, actives largely listed as inhibitors; note: potency is the fitted concentration of half-maximal effect; % is set by controls: 0 for no effect and ±100 for the full control effect; nearly all actives have a fitted effect of over 40% in size
Target sequence (Q9NUW8 whole entry, looked up): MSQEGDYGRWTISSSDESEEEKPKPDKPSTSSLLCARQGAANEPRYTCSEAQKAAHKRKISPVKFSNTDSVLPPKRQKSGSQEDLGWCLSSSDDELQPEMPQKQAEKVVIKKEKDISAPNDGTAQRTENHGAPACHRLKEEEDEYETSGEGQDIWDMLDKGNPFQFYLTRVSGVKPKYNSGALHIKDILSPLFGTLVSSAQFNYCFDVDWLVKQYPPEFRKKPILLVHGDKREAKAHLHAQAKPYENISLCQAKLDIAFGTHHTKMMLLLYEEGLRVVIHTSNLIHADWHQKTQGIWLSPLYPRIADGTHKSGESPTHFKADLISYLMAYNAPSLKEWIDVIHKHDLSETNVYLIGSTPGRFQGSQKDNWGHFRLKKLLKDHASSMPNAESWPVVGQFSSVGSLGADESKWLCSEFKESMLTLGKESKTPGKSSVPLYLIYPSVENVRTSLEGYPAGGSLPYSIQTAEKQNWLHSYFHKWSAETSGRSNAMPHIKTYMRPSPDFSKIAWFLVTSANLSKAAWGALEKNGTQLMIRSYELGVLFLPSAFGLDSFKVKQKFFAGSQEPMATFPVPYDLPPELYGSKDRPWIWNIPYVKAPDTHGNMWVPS
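E. coli-derived human Tdp1, 1 nM final. Cpd preinc 15 min RT; substrate 15 nM final, 5 min RT; AS bead mix 10 ug/ml final, 10 min RT. Signal loss = tyrosine-FITC cleavage. No-enzyme wells = max signal.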
IL-1B inflam inh: inflammasome signaling inhibition, IL-1 beta readout; activity change, % at 57.5 µM; hit rate 4.7% among 360,000; THP-1 LPS/ATP IL-1B secretion, AlphaLISA, 16 h; hits give low values; in the data active = activity change below about -50%; inconclusive = mostly about -30% to -49%; note: % is set by controls: 0 for no effect and ±100 for the full control effect
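Secreted IL-1B measured by AlphaLISA bead assay after 16 h compound exposure of THP-1 cells; compounds (final up to 57.5 uM) added 1 h before LPS (250 ng/mL) and ATP (1.25 mM) stimulation; lower signal means less secretion.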
HepG2 tox: kills HepG2 cells in TGF-b inhibitor counter-screen. hit rate 0.76% among 410,000. Potency, µM (doses to about 46.1 µM), for inactives: at the top dose activity change, negative = cytotoxicity, usual class: cytotoxic. HepG2 CAGA-GFP viability, ATP luminescence, 18 h; note: potency is the fitted concentration of half-maximal effect
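HepG2 CAGA-GFP cells (1000/well, DMEM with 1% FBS) received compound, then TGF-beta at 500 pg/mL final, and were incubated 18 hours at 37 degrees C. Viability was read by CellTiter-Glo luminescence. Media-only wells were set as complete cell-killing and DMSO as no toxicity.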
TGFb inhibitor: inhibitors of TGF-b signaling. HepG2 CAGA-GFP TGF-b/SMAD3 reporter, GFP fluorescence, 18 h; TGF-beta stimulated, 500 pg/mL final. Potency, µM (top dose mostly 46.1 µM), for inactives: top-dose activity, negative = inhibition, hits mostly inhibitors. hit rate 1.2% among 410,000. AID 588855; note: potency is the fitted concentration of half-maximal effect; % is set by controls: 0 for no effect and ±100 for the full control effect; nearly all actives have a fitted effect of over 65% in size
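TGF-beta reporter screen: HEPG2 CAGA-GFP, 1% FBS, 500 pg/mL TGF-beta final, 18 h; per-cell GFP summed per well; curves fitted and categorized by class.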
TDP1 cell noCPT: qHTS for Inhibitors of human tyrosyl-DNA phosphodiesterase 1 (TDP1): qHTS in cells in absence of CPT. DT40 Tdp1-/- hTDP1 cells, no CPT, ATP luminescence, 48 h. Potency, µM (series often up to 46.2 µM), inactives show at the top dose activity change, negative = growth inhibition, usual class: inhibitors. hit rate 15% among 420,000. AID 686978, 2013; note: potency is the fitted concentration of half-maximal effect; % is set by controls: 0 for no effect and ±100 for the full control effect; nearly all actives have a fitted effect of over 55% in size
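Growth of hTDP1-complemented DT40 Tdp1-knockout cells is measured by ATP luminescence after at least 48 hr compound exposure at 37 °C, with DMSO substituting for the 20 nM CPT used in the parallel screen.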
DT40 TDP1 CPT: growth inhibition of DT40 Tdp1-/-;hTDP1 cells with camptothecin (screen for TDP1 inhibitors) | hit rate 12% among 420,000 | chicken DT40 Tdp1-/-;hTDP1 cells + 20 nM CPT, ATP luminescence, 48 h | AID 686979 | Potency, µM (highest dose often 46.2 µM), for the others: at the top dose activity change, negative = growth inhibition, most hits filed as inhibitors; note: potency is the fitted concentration of half-maximal effect; % is set by controls: 0 for no effect and ±100 for the full control effect; nearly all actives have a fitted effect of over 55% in size
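Cell growth measured by CellTiter-Glo luminescence after a minimum 48 h, 37 C compound exposure with 20 nM CPT in Tdp1-knockout DT40 cells stably expressing hTDP1, seeded 400/well; qHTS titration format.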
Active calls of the source: *; ? = inconclusive; . = no result given; [ ] = dose if it differs, or a comment. Shown are actives, neighbours in structure and some others; about 19% of the full set was active somewhere. Unless noted, calls come from the whole dose curve; as a rule, active = well fitted curve in the direction sought with a large enough effect; inconclusive = small, poorly fitted or top-dose-only effect, or another doubt; inactive = no such curve, though single readings can be large; an effect the other way counts as inactive or inconclusive.

SMILES | TDP1 inh | IL-1B inflam inh | HepG2 tox | TGFb inhibitor | TDP1 cell noCPT | DT40 TDP1 CPT
O=C(NCc1ccncc1)c1ccc(-c2ccc(F)c(F)c2)c2ccoc12 | . | -16.0 | -37.3% | -14.0% | 6.51µM* | 4.11µM*
Cc1ccc(NC(=O)N2CCC(CN3CCCC3)CC2)c(C)c1 | -5.0% | . | -8.6% | 2.4% | 4.4% | 5.6%
Cn1cccc1Cc1nnc(SCC(=O)N2CCCCCC2)n1-c1ccc(F)cc1 | 3.9% | 20.6 | -15.4% | -4.4% | ? | ?
COc1ccccc1CC(=O)Nc1ccc2nc(Nc3cccc(C(F)(F)F)c3)cc(C)c2c1 | -2.5% | . | -32.9% | 0.0% | 5.8µM* | 7.31µM*
COc1cccc(C(=O)N(Cc2cc3cc4c(cc3nc2N(C)C)OCO4)CC2CCCO2)c1 (stereo not drawn) | . | . | . | . | -14.4% | -0.4%[9.04 µM]
CCOc1ccccc1OCCCC(=O)ON=C(N)c1ccccc1 | ? | 8.6 | 7.3% | 13.7% | -10.3% | 0.4%
Cc1ccccc1NC(=O)c1cc2sccc2n1Cc1ccc(F)cc1 | 6.4% | . | -12.2% | 19.5% | 25.9µM* | ?
CCO[C@@H]1OC(C(=O)N2CCN(Cc3ccc4c(c3)OCO4)CC2)=C[C@H](c2csc3ccccc23)[C@H]1CCCO | 6.4% | ? | -18.5% | ? | 23.1µM* | -88.6%
CCN(CC(=O)NC1CCCC1)S(=O)(=O)c1ccc(F)cc1 | 4.2% | 16.3 | 0.3% | -2.0% | 5.0% | -1.8%
CCCSc1nnc(-c2cccc(S(=O)(=O)N(C)C)c2)n1-c1cc(OC)ccc1OC | 4.2% | 5.1 | -17.1% | ? | 11.2µM* | 11.2µM*
COc1ccccc1CNc1nc(NCc2cccs2)nc2ccsc12 | . | -16.8 | -34.5% | 11.2µM* | 16.4µM* | ?
COc1cc(C)ccc1OCCCCN1CC(C)OC(C)C1 (stereo not drawn) | 0.0% | -1.4 | 1.7% | 5.5% | -12.1% | -8.2%
CCC(c1ccc(O)c(O)c1)C(CC)c1ccc(O)c(O)c1 (stereo not drawn) | . | -98.8* | -18.5% | ? | 1.84µM* | 2.91µM*
Cc1nn(CC(=O)N2CCC(C)CC2)c(=O)c2cc3sccc3n12 | 2.9% | . | 0.5% | -21.4% | -27.6% | -13.7%
COc1ccc(C2C(C#N)=C(N)N(N(C)C)C3=C2C(=O)CC(C)(C)C3)cc1OC (stereo not drawn) | . | 4.2 | 10.9% | 0.0% | 6.9% | -16.8%
CN1CCN(C(=O)c2ccc3c(c2)N(Cc2ccccc2F)C(=O)c2ccccc2S3=O)CC1 (stereo not drawn) | . | -1.1 | -17.3% | 0.1% | -38.5% | ?
CC12C=C(/C=C/c3ccccc3)C(C)(C1)C(c1ccccc1)CC2=O (stereo not drawn) | 7.9%[21 µM] | . | . | . | . | .
COCC(=O)N1CCC[C@@]2(CCN(C(=O)Nc3cccc(C#N)c3)C2)C1 | . | . | . | . | -1.9% | 14.8%
CSC1=N/C(=C\c2ccc(Cl)cc2)C(=O)N1N(C)C | 0.0% | . | -12.7% | ? | 23.1µM* | ?
CNc1ccc(/C=C/c2ccnc3ccccc23)cc1 | . | . | -46.2% | -22.9% | 15.8µM* | 11.2µM*
O=S(=O)(c1ccc2ccccc2c1)N1CCC(c2nc(-c3ccncc3)no2)CC1 | 4.9% | -18.0 | -34.5% | ? | 9.2µM* | 16.4µM*
CC(C)(c1ccccc1)c1ccc(OCc2ccc(C(=O)O)o2)cc1 | 4.9% | 5.1 | -25.9% | -19.3% | -8.8% | -13.2%
Cc1ccc(S(=O)(=O)N2CCOCC2)cc1NC(=O)CN1CCC(Cc2ccccc2)CC1 | -4.8% | -22.7 | -31.4% | -22.6% | 8.2µM* | ?
CCCC(=O)N(c1ccc2oc3c(c2c1)CCCC3)S(=O)(=O)c1ccc(CC)cc1 | . | . | -12.3% | -8.9% | . | .
Cc1ccc(S(=O)(=O)N2CCN(C(=O)CN3C(=O)NC(C)(c4ccc5ccccc5c4)C3=O)CC2)cc1 (stereo not drawn) | . | -11.7 | -26.1% | ? | ? | ?
SMILES | TDP1 inh | IL-1B inflam inh | HepG2 tox | TGFb inhibitor | TDP1 cell noCPT | DT40 TDP1 CPT
O=C(Nc1nnc(C2CC2)s1)c1cc(S(=O)(=O)N2CCCCC2)ccc1N1CCOCC1 | 10.0% | ? | -3.9% | 5.4% | -20.1% | -20.0%
CCOC(=O)c1ccc(NC(=O)c2ccc3c(c2)NC(=O)c2ccccc2S3)cc1 | 4.9% | . | -25.1% | -28.2% | -0.4% | -19.0%
C/C(N)=C(/C#N)C(=O)CSc1nnnn1-c1ccc(C)cc1C | 3.1% | 0.0 | -4.9% | -7.3% | 13µM* | 23.1µM*
N#Cc1nc(-c2ccccc2)oc1NCCCn1ccnc1 | 3.6% | 24.3 | 10.0% | -1.9% | 15.1% | -0.2%
CC(C)(C)OC(=O)NCCCCCc1nnc(SCc2ccccc2)o1 | 0.0% | ? | 9.4% | 11.3% | ? | ?
Cc1ccccc1OCc1nc2c3c(ncn2n1)-c1ccccc1CC31CCCC1 | -0.6% | -2.6 | 13.5% | 5.3% | 14.6µM* | ?
CCN1C[C@@H]2[C@@H]3C(=O)N(Cc4ccccc4)C(=O)[C@@H]3[C@](CC)(C(=O)OC)N2C1=NCc1ccccc1 | . | 6.7 | -4.0% | -0.8% | -17.3% | 1.1%
COCCNC(=O)C1CCN(C(=O)c2cc3sccc3n2Cc2ccc(F)cc2)CC1 | 0.0% | 51.6 | -21.1% | -23.8% | ? | ?
Cc1ccc(SC(C)C(=O)Nc2ccc(S(=O)(=O)N3CCOCC3)cc2)cc1 (stereo not drawn) | -1.0% | 0.7 | -4.1% | 3.9% | 16.4µM* | ?
CCOc1ccc(NC(=O)CSc2nc3c(oc4ccccc43)c(=O)n2CCOC)cc1 | -1.0% | . | -24.7% | -13.2% | -13.1% | -29.8%
Cc1nc(=S)c2c([nH]1)-c1ccccc1CC21CCCCC1 | 7.1% | 0.6 | -62.3% | 0.0% | 18.4µM* | 20.6µM*

Screens deposited in PubChem by National Center for Advancing Translational Sciences (NCATS).
